# Experimental data: paper PMC4552634, “A New Set of Chemical Starting Points with Plasmodium falciparum Transmission-Blocking Potential for Antimalarial Drug Discovery” (PLoS ONE, 2015)
# Where two headings read alike, the source gives them in different places. Screen size: about 13,000 compounds; about 3,200 (25%) showed an effect of 50% or more. The list shows a part of the results.
# Tested on: P. falciparum stage V gametocytes
# Design: BacTiter-Glo ATP luminescence viability of purified stage V gametocytes in 384-well plates, per cent inhibition versus DMSO
# Details: 48 h, 5 µM, inhibitor
Structure (SMILES),% Inhibition,% Inhibition (% Inhibition)
CCOc1cc(Cl)c(C(C)NC(=O)c2ccccc2)cc1OCC (stereo not shown) [TCMDC-123744],73.45%,–
Cc1cccc2nc(-c3ccc(-c4cccc(NC(=O)C(C)CN5CCN(C)CC5)c4)s3)[nH]c12 (stereo not drawn) [TCMDC-137155],-49.23%,–
O=C(Nc1cc(C(F)(F)F)ccc1Cl)c1ccc(Cn2cc(Br)cn2)cc1 [TCMDC-124912],-0.3608%,–
Cc1cccc2[nH]c(-c3ccc(-c4ccc(CN5CCN(CCC#N)CC5)cc4)cc3)nc12 [TCMDC-133867],-11.37%,–
CC1CN(c2cnn(Cc3ccc(NC(=O)Nc4cccc(C(F)(F)F)c4)cc3)c(=O)c2Cl)CC(C)N1 (stereo not drawn) [TCMDC-141938],-19.52%,–
CCCCC#Cc1cnc2nc(N)[nH]c(=O)c2n1 [TCMDC-137943],7.746%,–
COc1ccc2c(OC)c(CNCCCCCCNCc3ccc4cc(OC)ccc4c3OC)ccc2c1 [TCMDC-137953],105.9%,–
Cc1cccc2[nH]c(-c3cccc(-c4cccc(NC(=O)Nc5ccc(F)c(F)c5F)c4)c3)nc12 [TCMDC-133227],-33.06%,–
O=C(Nc1ccc(Cl)cc1)Nc1cccc(CCNCc2ccccc2)c1 [TCMDC-141913],74.03%,–
COc1cc(C(=O)Nc2cccc(-c3cn4ccc(C)cc4n3)c2)cc(OC)c1OC [TCMDC-125384],26.29%,–
CC(C)(C)c1ccc(NC(=O)c2ccc(CN3CCCN(CC4CCCCC4)CC3)cc2)cc1 [TCMDC-136428],-70.52%,–
CC(=O)N[C@@H]1c2cc(C(C)=O)ccc2OC(C)(C)[C@@H]1O [TCMDC-139001],15.15%,–
Cc1cc(OCC2CCN(c3ccc(C(=O)NC4CC4)cn3)CC2)ccc1F [TCMDC-134031],14.38%,–
CC(C)CCCC(C)NC[C@@H](O)[C@H](Cc1ccccc1)NC(=O)c1cc(N2CCCC2=O)cc(N(c2ccccc2)S(C)(=O)=O)c1 (stereo partly drawn) [TCMDC-138851],82.88%,–
Cc1ccc(NC(=O)c2ccc(N3CCN(c4ccncc4)CC3)cc2)cc1F [TCMDC-135126],6.025%,–
O=C(CNC1=NCCN1)Nc1ccc(NC(=O)Nc2ccc(NC(=O)CNC3=NCCN3)cc2)cc1 [TCMDC-137202],4.446%,–
O=C(/C=C/c1ccc(Cl)c(Cl)c1)NCCCCCN1CCC(NC(=O)Nc2ccc(F)c(F)c2)CC1 [TCMDC-135714],-48.39%,–
Cc1cc(-c2ccc(NC(=O)N3CCc4cc(Cl)c(N5CCN(C)CC5)cc43)cc2)ccc1C#N [TCMDC-139292],55.12%,–
CC(C)NCc1ccc(-c2ccc(NS(=O)(=O)c3cccc4cccnc34)cc2)cc1 [TCMDC-136476],32.43%,–
Cc1cc(N[C@@H](Cc2ccccc2)C(=O)NC2CCCC2)nc(NCCCOC(C)C)n1 [TCMDC-134821],40.66%,–
COc1cc(CNCCCNc2cc(=O)c3ccccc3[nH]2)c2c(c1)C(C)CN2C(=O)OC(C)(C)C (stereo not shown) [TCMDC-140390],-23.23%,–
O=C(/C=C/c1ccc2ccccc2c1)NCCCCCN1CCC(c2c[nH]c3ccccc23)CC1 [TCMDC-139206],99.19%,–
CC(C)(C)c1ccc(CNC(=O)c2cc(CNC3CCC(N)CC3)ccc2O)cc1 (stereo not shown) [TCMDC-140776],87.73%,–
COc1ccc(-c2c(-c3ccc(OCc4ccccc4)cc3O)n[nH]c2C(F)(F)F)cc1 [TCMDC-124771],-11.85%,–
O=C(Nc1ccc2c(c1)CCN2C1CCN(Cc2csc3ccccc23)C1)c1ccco1 (stereo not shown) [TCMDC-135069],39.32%,–

Structure (SMILES),% Inhibition,% Inhibition (% Inhibition)
O=C(C=Cc1ccc(Br)cc1)N1CCC(CCN2CCC(c3c[nH]c4ccccc34)CC2)CC1 [TCMDC-139939],87.97%,–
Cc1ccccc1NC1=NC(=S)N(c2cccc(C(F)(F)F)c2)C12CCC(C(C)(C)C)CC2 (stereo not drawn) [TCMDC-125677],20.36%,–
Cc1ccc2sc(N(CCCn3ccnc3)C(=O)c3ccco3)nc2c1C [TCMDC-124922],21.61%,–
CC(=O)Nc1ccc(CN2CCc3ccc(NS(=O)(=O)c4ccc(-c5cccc(C(F)(F)F)c5)cc4)cc3CC2)s1 [TCMDC-132328],7.357%,–
Cc1cccc(Cn2ccc3c4c(N)nc(N)nc4ccc32)c1 [TCMDC-137814],60.36%,–
Cc1cccc(CN2CCCN(Cc3cccc(C(=O)Nc4ccc(C(C)(C)C)cc4)c3)CC2)c1 [TCMDC-135984],-91.41%,–
NC1=NC(c2ccccc2)(c2cccc(O)c2)C(=O)N1CCCc1ccccc1 (stereo not shown) [TCMDC-132352],–,-21.91%
CCCN1CCN(CC(O)CNC(=O)Nc2ccc(Br)cc2)CC1 (stereo not shown) [TCMDC-134638],9.49%,–
O=C(Nc1ccc(F)cc1)NC1CCN(c2ccnc3cc(Cl)ccc23)CC1 [TCMDC-133570],-24.37%,–
Cc1csc(-c2nc(NCCc3c(C)noc3C)ncc2-c2ccsc2)n1 [TCMDC-125354],34.89%,–
FC(F)(F)c1ccc2[nH]c(-c3ccc(-c4ccc(CN5CCN(c6cnccn6)CC5)cc4)cc3)nc2c1.O=C(O)C(F)(F)F [TCMDC-132678],-10.34%,–
O=C1OC2(CN1CC1CCN(Cc3ccc(-n4ccnc4)cc3)C1)c1ccccc1-c1ccccc12 (stereo not shown) [TCMDC-136314],22.25%,–
O=S(=O)(c1ccc2cc[nH]c2c1)N1CCC[C@@H]1CCN1CCC(c2c[nH]c3cnccc23)CC1 [TCMDC-141158],68.56%,–
COc1ccc2ncn(-c3ccc(C(N)=O)c(OCc4ccccc4C(F)(F)F)c3)c2c1 [TCMDC-134428],48.51%,–
CC(CCCCCC(=O)Nc1ccc(CC(C)NCCc2cccc(Cl)c2)cc1)NCCc1cccc(Cl)c1 (stereo not shown) [TCMDC-139800],109.3%,–
CCN(CC)S(=O)(=O)c1ccc(C=CC(=O)Nc2cc(Cl)ccc2N2CCOCC2)cc1 [TCMDC-125117],28.22%,–
CC(=O)Nc1ccc(C(=O)N2CCN(c3ccnc4cc(Cl)ccc34)CC2)cc1 [TCMDC-133574],-9.196%,–
Cc1cccc2[nH]c(=O)c([N+](=O)[O-])c(O)c12 [TCMDC-131384],-28.29%,–
NC(=NCc1ccccc1)Nc1cccc(Cc2ccccc2)n1 [TCMDC-138951],107.9%,–
Cc1cc(CNCCCCCCCNCc2cccc([N+](=O)[O-])c2)ccc1O [TCMDC-140416],12.73%,–
CC(C)CCNC(=N)Nc1ccc(OCCCOc2ccc(NC(=N)NCCC(C)C)cc2)cc1 [TCMDC-137615],100.2%,–
Cc1cc(Nc2ccc3ccccc3c2)n2ncnc2n1 [TCMDC-125840],18.77%,–
CC(C)(C)CCN1CCC(CNC(=O)c2cc(-c3cccc(Cl)c3)cs2)C1 (stereo not drawn) [TCMDC-134426],39.67%,–
COc1cc(NC(=O)/C=C/c2ccc(-c3ccccc3)cc2)ccc1OCCN(C(C)C)C(C)C [TCMDC-139961],-1.594%,–
CC1CCc2c(C(=O)N3CCc4ccccc4C3)csc2C1 (stereo not shown) [TCMDC-123624],13.04%,–

Structure (SMILES),% Inhibition,% Inhibition (% Inhibition)
CCCc1cc(=O)[nH]c(-n2nc(C)cc2NC(=O)C(CC)c2ccccc2)n1 (stereo not drawn) [TCMDC-124941],11.79%,–
CC1(C)N=C(N)N=C(N)N1OCCCOc1cc(Cl)ccc1Cl [TCMDC-131679],20.73%,–
Cc1[nH]c(C)c(-c2ccc(Br)cc2)c(=O)c1Br [TCMDC-137537],28.95%,–
CC(=O)N(C)/N=C/[C@H](CCc1ccccc1)NC(=O)[C@H](CC(C)C)NC(=O)c1cccc(OCCN2CCOCC2)c1 [TCMDC-135821],14.53%,–
COC(=O)c1cccc(CNCc2ccc(-c3ccc(-c4nc5cc(C(F)(F)F)ccc5[nH]4)s3)cc2)c1.O=C(O)C(F)(F)F [TCMDC-132958],-50.86%,–
COc1ccccc1N1CCN(c2cccc3c2nc(-c2cncc(C#N)c2)n3CCNCc2ccccc2)CC1 [TCMDC-133412],-37.42%,–
CC(C)CCNC(=O)C1Cc2c([nH]c3cc(Cl)ccc23)C2(CCN(CCc3ccccc3)CC2)N1 (stereo not drawn) [TCMDC-141294],25.11%,–
FC(F)(F)c1ccc2nccc(NN=Cc3ccccc3)c2c1 [TCMDC-142024],-3.615%,–
Fc1ccc2nc(-c3cccc(-c4cccc(CNCc5ccccc5)c4)c3)[nH]c2c1 [TCMDC-132699],-56.67%,–
Cc1ccccc1C1CCN(C2CCC(NC(=O)c3cc(-c4ccccc4)oc3C)CC2)CC1 (stereo not shown) [TCMDC-134112],-36.13%,–
CCc1ccc(CN2CCC(CNC(=O)c3cc(-c4cccc(Cl)c4)cs3)C2)cc1 (stereo not drawn) [TCMDC-134434],86.46%,–
Fc1cc(CN2CCCC2)ccc1OCCCN1CCN(c2cccc(Cl)c2Cl)CC1 [TCMDC-137001],7.626%,–
COc1cccc(NC(=O)Nc2cc(C)nc3ccccc23)c1 [TCMDC-138950],-4.503%,–
COc1cccc(NC(=O)COc2ccc(C(=O)Nc3nc4ccccc4[nH]3)cc2)c1 [TCMDC-125060],-14.04%,–
CN/C(=C\[N+](=O)[O-])NCCSCc1cc(C)c(CN(C)C)s1 [TCMDC-131256],8.916%,–
N#Cc1ccc(NC(=NCc2cccnc2)Nc2ccc(-c3ccccc3)cc2)c(O)c1 [TCMDC-140208],-10.63%,–
Cc1ccc(NS(=O)(=O)c2ccc(-c3ccccc3)cc2)c(Cn2cnc(N3CCCNCC3)cc2=O)c1 [TCMDC-133150],3.416%,–
c1cc(CNCc2ccc3c(c2)OCO3)cc(-c2cccc(CNc3ccc4ncccc4c3)c2)c1 [TCMDC-140721],-2.829%,–
O=C(NCC(CCCN1CCC(c2c[nH]c3ccccc23)CC1)c1ccccc1)Nc1ccc(Cl)c(Cl)c1 (stereo not drawn) [TCMDC-139507],-18.56%,–
O=C(Nc1cc(F)cc(-c2cccnc2)c1)c1ccc2c(=O)n(Cc3ccccc3)cnc2c1 [TCMDC-132372],12.04%,–
COC(=O)Cc1ccc(N)c2ccccc12 [TCMDC-139173],-43.46%,–
Cc1cc(NCCC(=O)Nc2ccccc2)nc(NCCc2cccs2)n1 [TCMDC-134872],26.35%,–
COc1ccc(-c2cncc3ccc(C(=O)NCCCn4ccnc4)nc23)cc1 [TCMDC-125412],77.43%,–
